Most compounds without a hit are left out; they make up all but 3.8% or so of the library.
FGF22 binding: binders of human FGF22 protein, primary screen, FGF22 synaptogenesis inhibitor project, biophysical, thermal shift, single point; actives 1.5% (n = 340,000); Fibroblast growth factor 22 (Homo sapiens), Q9HCT0; recombinant FGF22 thermal shift, SYPRO orange fluorescence; percent of sucrose octasulfate shift, DMSO zero; activity (Tm shift, normalised), % at 9.99 µM;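 active = mean Tm shift, scaled 0 neutral to 100 positive control, at about 1.3% or above, every replicate too, limit read from the data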
rRNA inh HTS: reduced GFP signal of wild-type E. coli, primary screen, bacterial rRNA inhibitor project, GFP/RFP fluorescence, OD600, single point; AID 720706, 2013; GFP signal change (wild-type ribosome), % (concentration not given with the values); E. coli WT GFP vs humanized-ribosome RFP mutants, 24 h; stronger effect = lower value; DMSO median 0, no signal -100; actives 1.6% (n = 350,000);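 active = significant combined selectivity score with lowered wild-type GFP, culture density cut under 30%, mutant RFP and density less affected; inactive = any of these conditions unmet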
ADAM17 inh: ADAM17 inhibitors, primary screen, biochemical, QFRET; Disintegrin and metalloproteinase domain-containing protein 17 (Homo sapiens), P78536; recombinant ADAM17, EDANS/DABCYL FRET peptide cleavage; inhibition, % at 6.95 µM; actives 0.83% (n = 370,000);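 active = inhibition above the mean of compounds lying between control limits plus 3 SD, set per campaign, cut at about 8.5% in these data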
ADAM10 inh: human ADAM10 inhibitors, primary screen, biochemical, QFRET, HTS. Disintegrin and metalloproteinase domain-containing protein 10 (Homo sapiens), O14672. recombinant ADAM10, EDANS/DABCYL FRET peptide cleavage, 3 h. inhibition, % at 7 µM. actives 0.62% (n = 370,000);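 active = inhibition above a per-campaign cutoff equal to the mean of compounds falling between control-based bounds plus 3 SD, cut at about 20% in these data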
Target sequence (O14672 214-748 limits assumed): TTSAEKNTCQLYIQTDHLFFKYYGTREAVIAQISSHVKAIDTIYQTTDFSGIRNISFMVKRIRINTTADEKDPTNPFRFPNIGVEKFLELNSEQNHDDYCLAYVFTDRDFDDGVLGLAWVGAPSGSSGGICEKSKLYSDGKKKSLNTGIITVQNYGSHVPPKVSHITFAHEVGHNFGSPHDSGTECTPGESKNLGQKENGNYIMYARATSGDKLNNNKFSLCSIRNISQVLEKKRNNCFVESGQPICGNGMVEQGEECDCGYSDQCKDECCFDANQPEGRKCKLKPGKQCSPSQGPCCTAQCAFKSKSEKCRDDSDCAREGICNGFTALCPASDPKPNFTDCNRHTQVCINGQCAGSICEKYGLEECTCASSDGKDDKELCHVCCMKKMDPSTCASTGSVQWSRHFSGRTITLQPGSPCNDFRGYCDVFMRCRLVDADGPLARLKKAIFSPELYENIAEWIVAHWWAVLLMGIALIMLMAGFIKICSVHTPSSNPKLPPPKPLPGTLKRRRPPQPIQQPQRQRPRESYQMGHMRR
proKLK7 act: proKLK7 zymogen activators, primary screen, biochemical, fluorescence intensity | Kallikrein-7 (Homo sapiens), P49862 | purified proKLK7, EDANS-DABCYL substrate fluorescence; 100% is mature enzyme control, 0% vehicle | activation, % at 7 µM | actives 0.9% (n = 370,000);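 active = activation above the mean of all tested compounds plus 3 SD, computed per campaign excluding outliers beyond control limits, cut at about 13% in these data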
Hits are given with their value; 0 = inactive; - = no result given.

SMILES	FGF22 binding	rRNA inh HTS	ADAM17 inh	ADAM10 inh	proKLK7 act
C[C@H](O)C#Cc1ccc2c(c1)O[C@@H](CN(C)C(=O)C1CC1)[C@H](C)CN([C@@H](C)CO)S2(=O)=O	0	0	-	-	-
CN(C)C(=O)c1ccc(-c2ccc3c(c2)[C@@H]2[C@@H](CCN2Cc2cncnc2)[C@@H](CO)N3)cc1	-	0	-	-	-
O=C(N/N=C/c1cccnc1)c1cc2ccccc2o1	0	0	0	0	0
CC(=O)Nc1nc(C(=O)O)cs1	43	0	0	0	0
CCNC(=O)C[C@@H]1CC[C@H](NS(=O)(=O)c2ccc(C)cc2)[C@@H](CO)O1	0	0	-	-	-
CCOc1ccc(NCc2nc3ccccc3n2CCOc2ccccc2)cc1	-	-	0	29.9	0
O=C(Nc1csc([N+](=O)[O-])c1)Nc1c(Cl)cccc1Cl	0	-32	0	0	0
CCOC(=O)c1ccccc1NC(=O)COC(=O)CN1C(=O)NC2(CCCC2)C1=O	0	-31.8	0	0	0
Cc1ccc(-c2nnn(CC(=O)Nc3ccc(S(=O)(=O)N4CCC(C)CC4)cc3)n2)cc1	-	-	0	0	0
CN(C)/C=C/C(=O)c1ccc(Br)s1	43.3	0	0	0	0
O=C1NCCOCc2cn(nn2)CC[C@H]1Cc1ccccc1	-	0	-	-	-
C[C@H]1CN(C)C(=O)c2cccnc2O[C@@H]1CN(C)S(C)(=O)=O	-	0	-	-	-
CCc1c(C)nc(SCC(=O)N2CCN(c3ccccc3)CC2)[nH]c1=O	44	0	0	0	0
CN(C)c1nc(NCc2ccccc2)nc(SCC(=O)Nc2ccc(Cl)c(Cl)c2)n1	-	-	0	0	0
COc1ccc(NC(=O)N(C)C[C@H]2OCCCC[C@H](C)Oc3ccc(N(C)C)cc3C(=O)N([C@H](C)CO)C[C@@H]2C)cc1	0	0	-	-	-
COc1ccc(S(=O)(=O)N(C)C[C@H]2Oc3ccc(NS(C)(=O)=O)cc3CC(=O)N([C@@H](C)CO)C[C@@H]2C)cc1	0	0	-	-	-
Cc1ccc(S(=O)(=O)N(C)C[C@H]2OCCCC[C@@H](C)Oc3ccc(NC(=O)CCC(F)(F)F)cc3C(=O)N([C@H](C)CO)C[C@H]2C)cc1	-	0	-	-	-
COc1ccc(CC(=O)NNC(=O)c2cccs2)cc1OC	0	0	0	0	0
O=C(NCCCN1CCCC1=O)c1cc(-c2ccc(F)cc2)nc2ccccc12	0	-20	0	0	0
O=C(C[C@H]1C=C[C@H](NS(=O)(=O)c2ccc(F)cc2)[C@@H](CO)O1)NCc1ccccc1F	-	0	-	-	-
N#Cc1ccccc1CSc1nc2ccc(NC(=O)c3ccccc3C(=O)O)cc2s1	0	-23	0	0	0
COc1ccccc1NC(=O)NCCc1c[nH]c2ccccc12	0	-22	0	0	0
COc1ccc(CC(=O)NCC(=O)N/N=C/c2c[nH]c3ccccc23)cc1	0	-37	0	0	0
Cc1ccc(S(=O)(=O)Nc2ccc3c(c2)C(=O)N([C@H](C)CO)C[C@H](C)[C@H](CN(C)C(=O)NC2CCCCC2)O3)cc1	0	0	-	-	-
Nc1nc(Nc2ccccc2F)nc(N2CCOCC2)c1[N+](=O)[O-]	0	-19.9	0	0	0
SMILES	FGF22 binding	rRNA inh HTS	ADAM17 inh	ADAM10 inh	proKLK7 act
Cc1ccc(S(=O)(=O)NC(Cc2ccccc2)C(=O)O)cc1 (centres undefined)	0	0	0	0	0
CC1CCCN(C(=O)COc2ccc(NC(=O)c3cccs3)cc2)C1 (centres undefined)	44	0	0	0	0
CO[C@H]1CN(C)C(=O)c2ccc(NS(C)(=O)=O)cc2OC[C@H](C)N(Cc2cncnc2)C[C@@H]1C	0	0	-	-	-
S=C(Nc1ccccn1)NC1CCCCC1	0	-22.9	0	0	0
COc1ccccc1-c1cnc2c(c1)C(=O)N([C@H](C)CO)C[C@@H](C)[C@H](CN(C)Cc1cccnc1)O2	0	0	-	-	-
CCN(CC)c1c([N+](=O)[O-])c(=O)n(CC)c2ccccc12	0	-35	0	0	0
O=C(Nc1ccccc1C(=O)O)c1cccc(S(=O)(=O)Nc2ccc(Br)cc2)c1	0	0	0	0	0
COc1ccc(C(=O)N/C(=C\c2cc(OC)c(OC)cc2[N+](=O)[O-])C(=O)NCC(=O)O)cc1	43	0	0	0	0
COc1ccc(Oc2c(C)oc3cc(OC(=O)N4CCOCC4)ccc3c2=O)cc1	-	-	0	0	0
Cc1nn(C)cc1NC(=O)C[C@@H]1CC[C@H]2[C@@H](COc3ccc(NC(=O)C4CCC4)cc3C(=O)N2C)O1	-	0	-	-	-
C[C@@H]1CN([C@H](C)CO)C(=O)c2cccc(NC(=O)c3ccncc3)c2O[C@@H]1CN(C)CC1CC1	0	0	-	-	-
O=C(Cn1nnc(-c2ccccc2)n1)NCc1cccs1	-	-	0	0	0
C[C@@H]1CCCCO[C@H](CN(C)Cc2ccc(Cl)c(Cl)c2)[C@@H](C)CN([C@@H](C)CO)C(=O)c2cc(N(C)C)ccc2O1	0	0	-	-	-
O=C(NCCCN1CCCC1=O)Nc1ccc(Cl)cc1Cl	0	0	0	0	0
CN(C)CCCN(C(=O)c1ccc2c(c1)CCCC2)c1nc2ccc(Cl)cc2s1	0	0	8.7	0	0
O=C(O)CSCc1nc2ccccc2[nH]1	43.6	0	0	0	0
CC(=O)N(C)C[C@@H]1Oc2c(cccc2N(C)C)C(=O)N(C)C[C@@H]1C	-	0	-	-	-
CCN(CC)CCOCCn1c(C)ccc1C	42.9	-	0	0	0
O=C(CCC(=O)c1ccc(F)cc1)Nc1cccc(S(=O)(=O)Nc2cccc(Cl)c2)c1	0	-40.7	0	0	0
COc1ccc(C(=O)c2ccc3oc(-c4ccc(OC)cc4)c(-c4ccc(O)cc4)c3c2)cc1	0	0	8.6	0	0
O=C(COC(=O)[C@@H]1CC(O)CN1S(=O)(=O)c1ccccc1[N+](=O)[O-])c1ccccc1 (some centres undefined)	0	0	0	0	0
CCOC(=O)CSc1cc(C)nc2ccc(OC)cc12	43	0	0	0	0
COc1ccc(S(=O)(=O)NCCc2ccccn2)cc1	0	0	0	0	0
O=C(N/N=C/C=C/c1ccccc1)c1cccc(Br)c1	1.4	0	0	0	0
CC=Cc1ccc2n(c1=O)C[C@@H]1[C@@H](CO)[C@H](C(=O)N3CCOCC3)N(Cc3ccccc3OC)[C@H]21 (mixture of isomers)	0	0	-	-	-
COc1cccc(NC(=O)CSc2nc3c(sc4ccccc43)c(=O)n2CCCN2CCCC2)c1	0	0	0	0	0
